ChEMBL document CHEMBL1201862, “PubChem BioAssay data set” (2004)
In all, about 400,000 compounds went through this assay and about 2,100 (0.53%) were called active. About 14% were inconclusive and are not listed. How the calls were made is not given here. For the sample, actives were picked, then their nearest neighbours and some compounds at random.

What follows are compounds tested against Ataxin-2 (Homo sapiens) (UniProt Q99700) (assay: qHTS for Inhibitors of ATXN expression.).
Type: functional

Sequence of Ataxin-2 (Homo sapiens) (Q99700 whole entry): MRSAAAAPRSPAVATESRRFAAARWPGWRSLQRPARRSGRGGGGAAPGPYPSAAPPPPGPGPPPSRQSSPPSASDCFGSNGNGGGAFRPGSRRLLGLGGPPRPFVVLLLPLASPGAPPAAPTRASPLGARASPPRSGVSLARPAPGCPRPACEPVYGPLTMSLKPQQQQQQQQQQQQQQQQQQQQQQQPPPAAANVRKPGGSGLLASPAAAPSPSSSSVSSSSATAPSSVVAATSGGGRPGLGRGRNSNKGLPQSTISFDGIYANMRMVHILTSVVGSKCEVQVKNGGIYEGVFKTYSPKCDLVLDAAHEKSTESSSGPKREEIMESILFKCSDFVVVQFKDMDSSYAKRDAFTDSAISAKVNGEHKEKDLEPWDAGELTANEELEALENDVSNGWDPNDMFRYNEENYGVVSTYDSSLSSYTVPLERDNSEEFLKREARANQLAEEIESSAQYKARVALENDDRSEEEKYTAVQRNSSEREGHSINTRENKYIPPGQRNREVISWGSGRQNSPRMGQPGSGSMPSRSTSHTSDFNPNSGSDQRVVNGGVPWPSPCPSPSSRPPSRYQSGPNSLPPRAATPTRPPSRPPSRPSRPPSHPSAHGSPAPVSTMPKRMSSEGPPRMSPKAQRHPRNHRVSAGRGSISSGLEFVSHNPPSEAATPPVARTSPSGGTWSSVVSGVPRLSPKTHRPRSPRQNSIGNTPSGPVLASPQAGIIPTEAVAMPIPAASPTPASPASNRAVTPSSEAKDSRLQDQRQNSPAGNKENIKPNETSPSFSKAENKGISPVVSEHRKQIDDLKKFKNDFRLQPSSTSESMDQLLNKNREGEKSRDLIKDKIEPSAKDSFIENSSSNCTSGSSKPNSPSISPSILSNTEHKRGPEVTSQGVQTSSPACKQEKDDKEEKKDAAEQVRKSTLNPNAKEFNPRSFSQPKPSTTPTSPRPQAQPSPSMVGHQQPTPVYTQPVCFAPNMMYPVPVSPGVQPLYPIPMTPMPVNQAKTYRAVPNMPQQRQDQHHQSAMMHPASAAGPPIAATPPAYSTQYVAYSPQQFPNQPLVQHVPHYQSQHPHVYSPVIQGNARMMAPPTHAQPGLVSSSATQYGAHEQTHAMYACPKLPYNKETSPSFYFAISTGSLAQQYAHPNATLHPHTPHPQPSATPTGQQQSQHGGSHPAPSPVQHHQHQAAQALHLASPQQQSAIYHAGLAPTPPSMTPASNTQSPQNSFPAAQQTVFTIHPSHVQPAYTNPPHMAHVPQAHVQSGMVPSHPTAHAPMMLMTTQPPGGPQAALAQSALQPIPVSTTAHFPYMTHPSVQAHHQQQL

**Q.** With `O=c1oc2cc(O)ccc2cc1-c1nc2ccccc2o1` as the compound, how does the Potency read?
**A.** inactive

**Q.** With `COc1cccc(/C=C/C(=O)c2ccc(NC3=NCCCS3)cc2)c1` as the compound, how does the Potency read?
**A.** 39.8 µM (active)

**Q.** Which Potency does the source give for `COc1ccc(Br)cc1C(C[N+](=O)[O-])c1c(N)n(C)c(=O)n(C)c1=O` (stereo unspecified) here?
**A.** 17.8 µM (active)

**Q.** For `CC(C)c1ccc(NC2=NC(=N)c3ccccc32)cc1`, which Potency is on record?
**A.** 39.8 µM (active)

**Q.** `O=C(CN1C(=O)c2ccccc2C1=O)OCCOCCNC1=NS(=O)(=O)c2ccccc21` was tested. Which Potency did it give?
**A.** inactive

**Q.** `CCN(CC)C(=O)c1ccc2c3c(cccc13)C(=O)N(CCc1ccc(OC)c(OC)c1)C2=O` was tested. Which Potency did it give?
**A.** 28.2 µM (active)

**Q.** For `COc1ccc(N2CCN(CCN3C(=O)c4ccccc4C3=O)CC2)cc1`, which Potency is on record?
**A.** inactive

**Q.** How did the Potency turn out when `Cc1cc(=O)oc2c(CN3CCCC3)c(O)c(Cl)cc12` was run?
**A.** inactive

**Q.** For `Nc1c(S(=O)(=O)c2ccccc2)c2nc3ccccc3nc2n1/N=C/c1cccc(O)c1`, which Potency is on record?
**A.** 39.8 µM (active)

**Q.** `COc1ccc(N(Cc2cc(O)nc3ccccc23)C(=O)CCl)cc1` was tested. Which Potency did it give?
**A.** 39.8 µM (active)

**Q.** With `Cc1cccc(Nc2nc(-c3ccccc3)c(C(=O)Nc3cccnc3)s2)c1` as the compound, how does the Potency read?
**A.** inactive

**Q.** With `O=C(Cn1cnc2ccccc21)Nc1cccc([N+](=O)[O-])c1` as the compound, how does the Potency read?
**A.** inactive

**Q.** How did the Potency turn out when `O=C(CSc1ccccn1)N1CCN(c2ncc(C(F)(F)F)cc2Cl)CC1` was run?
**A.** inactive

**Q.** With `CC(C)C[C@@H](CN1CCC[C@@H]1CN1C(=O)C(=O)NC[C@@H]1Cc1ccccc1)N1C[C@H](Cc2ccc(O)cc2)N(CC2CCCCCC2)C(=O)C1=O` as the compound, how does the Potency read?
**A.** 28.2 µM (active)

**Q.** For `O=C(N/N=C/c1c(O)ccc2ccccc12)c1cccc(C(F)(F)F)c1`, which Potency is on record?
**A.** inactive

**Q.** How did the Potency turn out when `Cc1ccc(-c2nnc(Nc3cccc(O)c3)c3ccccc23)cc1S(=O)(=O)NCC1CCCO1` (stereo unspecified) was run?
**A.** 39.8 µM (active)

**Q.** For `CN(Cc1ccon1)C(=O)CC1C(=O)NCCN1CC(C)(C)C` (stereo unspecified), which Potency is on record?
**A.** inactive

**Q.** Which Potency does the source give for `N=c1c(C(=O)NCC2CCCO2)cc2c(=O)n3ccccc3nc2n1Cc1ccccc1` (stereo unspecified) here?
**A.** inactive

**Q.** For `O=C(O)c1ccc(-n2cc(-c3cc4ccccc4oc3=O)nc2S)cc1`, which Potency is on record?
**A.** inactive

**Q.** Which Potency does the source give for `COC(=O)C1=CN(C2CC2)C=C(C(=O)OC)C1c1ccc(C(=O)OC)cc1` here?
**A.** inactive

**Q.** With `C=CC[C@H](CC(=O)N(CCO)Cc1ccccc1)C(=O)N[C@@H](COC(=O)[C@@H](CC=C)CC(=O)OC(C)(C)C)Cc1c[nH]c2ccccc12` as the compound, how does the Potency read?
**A.** 25.1 µM (active)

**Q.** With `Nc1ccc2cc3ccccc3cc2c1` as the compound, how does the Potency read?
**A.** inactive

**Q.** Which Potency does the source give for `CCOc1ccc(C2c3c(-c4ccc(C)cc4)n[nH]c3C(=O)N2c2ccc(Cl)cc2)cc1` (stereo unspecified) here?
**A.** 39.8 µM (active)

**Q.** For `CCC(C)Sc1ccc(-c2nc3cnccn3c2NC2CCCCC2)cc1` (stereo unspecified), which Potency is on record?
**A.** inactive

**Q.** For `CCOC(=O)Cc1csc(NS(=O)(=O)c2ccc(SC)cc2)n1`, which Potency is on record?
**A.** inactive

**Q.** Which Potency does the source give for `Cc1ccc(S(=O)(=O)NCCc2cn3nc(C)c(C)nc3n2)cc1C` here?
**A.** inactive

**Q.** Which Potency does the source give for `Cc1ccc(Cn2nc(C)c(NC(=O)CSc3nc4c(c(C(F)(F)F)n3)CCc3ccccc3-4)c2C)cc1` here?
**A.** 20 µM (active)

**Q.** How did the Potency turn out when `CCCCN(CCCC)CC(O)Cn1c2ccccc2c(=O)c2ccccc21` (stereo unspecified) was run?
**A.** inactive

**Q.** How did the Potency turn out when `CCCCN(CC)CCNC(=O)c1cc2c(-c3ccc(Cl)cc3)nn(C)c2s1` was run?
**A.** 39.8 µM (active)

**Q.** With `CCc1cc(=O)oc2c(C)c(O)c(CN3CCCCC3)cc12` as the compound, how does the Potency read?
**A.** inactive

**Q.** `Cc1cccn2c(=O)c3cc(C#N)c(=O)n(CCCN4CCOCC4)c3nc12` was tested. Which Potency did it give?
**A.** inactive

**Q.** How did the Potency turn out when `FC(F)(F)c1nnc(-c2ccccc2)nc1Sc1ccccc1` was run?
**A.** 39.8 µM (active)

**Q.** How did the Potency turn out when `Cc1c(CCC(=O)NCCCN2CCCC2=O)c(=O)oc2c(C)c(O)ccc12` was run?
**A.** inactive

**Q.** Which Potency does the source give for `CSc1ccc(/C=C2\CCn3c2nc2cc(C(=O)O)ccc2c3=O)cc1` here?
**A.** inactive

**Q.** Which Potency does the source give for `COc1ccc(-c2csc(NC(=O)CSc3nnnn3C)n2)c(OC)c1` here?
**A.** inactive

**Q.** For `Fc1ccc(-[n+]2nc(Nc3ccccc3)sc2-c2c(Cl)cccc2Cl)cc1`, which Potency is on record?
**A.** 20 µM (active)

**Q.** Which Potency does the source give for `Cc1cccn2c(=O)c3cc(C#N)/c(=N\C(=O)c4cccnc4)n(CC4CCCO4)c3nc12` (stereo unspecified) here?
**A.** inactive

**Q.** For `CC(C)C[C@H](NC(=O)c1[nH]cnc1C(=O)NCCCCCNC(=O)OC(C)(C)C)C(=O)OC(C)(C)C`, which Potency is on record?
**A.** 35.5 µM (active)

**Q.** `CCCc1nc2c(C)cc(Br)cn2c1Cc1ccc(C)cc1` was tested. Which Potency did it give?
**A.** 20 µM (active)

**Q.** Which Potency does the source give for `O=C1Nc2cc(C(=O)N3CCC(N4CCCCC4)CC3)ccc2S/C1=C\c1ccccc1` here?
**A.** 39.8 µM (active)

**Q.** With `O=C(O)c1cc(-c2ccc(-c3ccc(F)cc3)o2)nc2ccccc12` as the compound, how does the Potency read?
**A.** inactive

**Q.** For `CC1CCCCC1NC(=O)CCn1c(=S)[nH]c2ccccc2c1=O` (stereo unspecified), which Potency is on record?
**A.** inactive

**Q.** For `CC1CCCCN1C(=O)COC(=O)c1cc(-c2cccs2)nn1-c1ccccc1` (stereo unspecified), which Potency is on record?
**A.** inactive

**Q.** `NC1=NC(=O)C(Cc2ccc(Br)cc2)S1` (stereo unspecified) was tested. Which Potency did it give?
**A.** inactive

**Q.** `O=C(O)CCSc1nnc(CNc2ccc(Cl)cc2)n1Cc1ccccc1` was tested. Which Potency did it give?
**A.** inactive

**Q.** With `C=CCc1cccc(/C=N/NC(=O)C(=O)Nc2ccc(C)cc2)c1O` as the compound, how does the Potency read?
**A.** inactive

**Q.** How did the Potency turn out when `CCN(CC)S(=O)(=O)c1ccc2c(c1)N(CC(=O)NCCCN1CCN(c3cc(Cl)ccc3C)CC1)C(=O)CO2` was run?
**A.** 31.6 µM (active)

**Q.** For `O=C1c2cccc3c([N+](=O)[O-])ccc(c23)C(=O)N1CC1CCCO1` (stereo unspecified), which Potency is on record?
**A.** inactive

**Q.** `COc1ccc(-c2cc(C(F)(F)F)nc(SCC(=O)Nc3ccc(C(C)=O)cc3)n2)cc1` was tested. Which Potency did it give?
**A.** 31.6 µM (active)

**Q.** For `O=C(NC(=S)Nc1ccc(N2CCCC2)cc1)c1ccc(F)cc1`, which Potency is on record?
**A.** inactive

**Q.** With `Cc1ccc(C)c(CSc2cn(CCNC(=O)c3cccs3)c3ccccc23)c1` as the compound, how does the Potency read?
**A.** 31.6 µM (active)

**Q.** `O=C(OCc1nc2ccccc2s1)c1ccccc1O` was tested. Which Potency did it give?
**A.** inactive

**Q.** `COc1ccc(-c2c(C)n[nH]c2-c2ccc(OC)c(C)c2O)cc1` was tested. Which Potency did it give?
**A.** 39.8 µM (active)

**Q.** With `CCN(c1ccccc1)S(=O)(=O)c1ccc(Cl)c(C(=O)N2CCCC2)c1` as the compound, how does the Potency read?
**A.** inactive

**Q.** `Cc1cccc(C)c1Nc1c(-c2ccc(N3CCOCC3)cc2)nc2cnccn12` was tested. Which Potency did it give?
**A.** inactive

**Q.** With `CCOC(=O)N1CCc2[nH]c3ccc(C)cc3c2C1` as the compound, how does the Potency read?
**A.** inactive
